Results filed as inconclusive are left out. Calls of active or inactive are those of the source. How the source made its calls, unless noted: active means hit-call score of the fitted dose curve at least 0.9, where 1 is the maximum; inactive means score below 0.9.
Legend:
[1] = target: human RAR-related Orphan Receptor gamma (RORg), RORC (gene 6097) (UniProt P51449); experiment: ATG_RORg_TRANS: Attagene TRANS-FACTORIAL HepG2 Assay for human RAR-related Orphan Receptor gamma (RORg) (AID 2283011; active means hit-call score of the fitted dose curve at least 0.9, where 1 is the maximum)
Sequence of human RAR-related Orphan Receptor gamma (RORg), RORC (gene 6097) (P51449 whole entry, looked up, the tested form may be a part): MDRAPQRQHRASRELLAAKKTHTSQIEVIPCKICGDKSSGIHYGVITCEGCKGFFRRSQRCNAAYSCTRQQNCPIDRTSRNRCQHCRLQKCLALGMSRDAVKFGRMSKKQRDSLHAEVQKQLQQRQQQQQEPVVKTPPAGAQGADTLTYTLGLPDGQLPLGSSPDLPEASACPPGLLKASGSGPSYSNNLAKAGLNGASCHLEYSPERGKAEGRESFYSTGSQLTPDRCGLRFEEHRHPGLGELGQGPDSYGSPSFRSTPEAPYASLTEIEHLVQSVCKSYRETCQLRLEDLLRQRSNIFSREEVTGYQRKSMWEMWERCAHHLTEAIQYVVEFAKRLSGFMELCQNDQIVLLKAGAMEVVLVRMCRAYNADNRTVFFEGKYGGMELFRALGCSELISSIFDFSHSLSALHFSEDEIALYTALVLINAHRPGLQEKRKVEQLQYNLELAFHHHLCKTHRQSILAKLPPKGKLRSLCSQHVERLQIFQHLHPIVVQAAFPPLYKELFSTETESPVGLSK
Summary of the method: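 Chimeric RORg-Gal4 transactivation in transfected HepG2; 24 h exposure; RT-PCR/capillary electrophoresis readout of reporter mRNA, DMSO baseline.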

[2] = target: Retinoic acid receptor RXR-alpha (Homo sapiens) (UniProt P19793); experiment: ATG_RXRa_TRANS: Attagene TRANS-FACTORIAL HepG2 Assay for human Retinoid X Receptor alpha (RXRa) (AID 2283012; active means hit-call score of the fitted dose curve at least 0.9, where 1 is the maximum)
Sequence of Retinoic acid receptor RXR-alpha (Homo sapiens) (P19793 whole entry, looked up, the tested form may be a part): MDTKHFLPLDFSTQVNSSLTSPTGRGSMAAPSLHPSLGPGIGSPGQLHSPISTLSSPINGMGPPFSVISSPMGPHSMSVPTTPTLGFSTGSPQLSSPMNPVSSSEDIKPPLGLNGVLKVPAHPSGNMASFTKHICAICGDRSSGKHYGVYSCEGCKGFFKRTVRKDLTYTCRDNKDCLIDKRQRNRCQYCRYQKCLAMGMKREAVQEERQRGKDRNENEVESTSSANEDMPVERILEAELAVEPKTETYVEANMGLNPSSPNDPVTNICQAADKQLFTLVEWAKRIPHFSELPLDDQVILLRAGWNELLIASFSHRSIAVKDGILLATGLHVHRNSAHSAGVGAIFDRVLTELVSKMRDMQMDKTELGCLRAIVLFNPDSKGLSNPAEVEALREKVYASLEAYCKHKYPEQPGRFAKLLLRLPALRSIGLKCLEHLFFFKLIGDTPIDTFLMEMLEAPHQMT
Summary of the method: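 Cells (HepG2) carried transiently transfected GAL4-responsive reporter units. Following a 24 h chemical incubation, reporter mRNA induction was read via RT-PCR fragment analysis; DMSO served as negative control and baseline.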

[3] = target: human Retinoid X Receptor beta (RXRb), RXRB (gene 6257) (UniProt P28702); experiment: ATG_RXRb_TRANS: Attagene TRANS-FACTORIAL HepG2 Assay for human Retinoid X Receptor beta (RXRb) (AID 2283013; active means hit-call score of the fitted dose curve at least 0.9, where 1 is the maximum)
Sequence of human Retinoid X Receptor beta (RXRb), RXRB (gene 6257) (P28702 whole entry, looked up): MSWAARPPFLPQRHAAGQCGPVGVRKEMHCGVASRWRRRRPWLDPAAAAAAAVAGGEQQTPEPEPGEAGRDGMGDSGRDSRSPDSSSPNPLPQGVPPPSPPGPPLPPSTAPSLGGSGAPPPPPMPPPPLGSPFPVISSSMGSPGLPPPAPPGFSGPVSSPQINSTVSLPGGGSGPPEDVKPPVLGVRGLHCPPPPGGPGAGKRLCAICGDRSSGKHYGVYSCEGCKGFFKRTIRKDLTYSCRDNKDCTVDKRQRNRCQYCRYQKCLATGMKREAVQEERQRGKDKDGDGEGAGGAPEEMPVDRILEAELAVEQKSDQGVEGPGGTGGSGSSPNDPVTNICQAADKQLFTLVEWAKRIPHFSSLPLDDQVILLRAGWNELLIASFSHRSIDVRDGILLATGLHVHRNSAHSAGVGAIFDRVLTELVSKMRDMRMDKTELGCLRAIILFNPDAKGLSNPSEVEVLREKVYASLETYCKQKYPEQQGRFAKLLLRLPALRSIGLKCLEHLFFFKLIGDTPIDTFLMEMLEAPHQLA
Summary of the method: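 Multiplexed TRANS reporter assay in HepG2; 24 h dosing; reporter mRNA by RT-PCR/CE fluorescence; gain-of-signal relative to DMSO.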

[4] = read-out: E-selectin (Homo sapiens) (UniProt P16581); experiment: BSK_3C_Eselectin: BioMAP Diversity Plus: 3C Assay for Eselectin Biomarker Activity (AID 2283015); settings: primary human endothelial cells (HUVEC); actives raise or lower the signal
Summary of the method: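 Endpoint derived by bidirectional fitting against DMSO vehicle; signal is ELISA-detected E-selectin from primary HUVEC at 24 h post-dosing, with parallel SRB staining (0.1% SRB, 560 nm) flagging cytotoxicity.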

[5] = read-out: Interleukin-1 alpha (IL1a), IL1A (gene 3552); experiment: BSK_BE3C_IL1a: BioMAP Diversity Plus: BE3C Assay for Interleukin-1 alpha (IL1a) Biomarker Activity (AID 2283016); settings: primary human bronchial epithelial cells; actives raise or lower the signal
Summary of the method: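 Cultures of primary human bronchial epithelial cells receive test chemical. After 24 h, IL-1a is quantified by ELISA, while parallel wells are fixed in TCA and SRB-stained for total protein. Changes in either direction are fitted relative to DMSO.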

[6] = read-out: Monocyte Chemoattractant Protein-1 (MCP1), CCL2 (gene 6347); experiment: BSK_3C_MCP1: BioMAP Diversity Plus: 3C Assay for Monocyte Chemoattractant Protein-1 (MCP1) Biomarker Activity (AID 2283017); settings: primary human endothelial cells (HUVEC); actives raise or lower the signal
Summary of the method: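 Using human vascular primary endothelium, researchers measured MCP-1 by ELISA 24 h after treatment, with DMSO serving as negative control for bidirectional fitting.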

[7] = read-out: Monocyte Chemoattractant Protein-1 (MCP1), CCL2 (gene 6347); experiment: BSK_4H_MCP1: BioMAP Diversity Plus: 4H Assay for Monocyte Chemoattractant Protein-1 (MCP1) Biomarker Activity (AID 2283018); settings: primary human endothelial cells (HUVEC); actives raise or lower the signal
Summary of the method: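 Readout: MCP-1 ELISA on compound-treated HUVEC, sampled 24 h post-dosing. Baseline and negative control DMSO; bidirectional fit. Overt toxicity checked alongside by sulforhodamine B protein staining at time of biomarker measurement.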

[8] = read-out: Human Leukocyte Antigen - DR isotype (HLADR), HLA-DRA (gene 3122); experiment: BSK_3C_HLADR: BioMAP Diversity Plus: 3C Assay for Human Leukocyte Antigen - DR isotype (HLADR) Biomarker Activity (AID 2283019); settings: primary human endothelial cells (HUVEC); actives raise or lower the signal
Summary of the method: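 Compound added to primary HUVEC cultures, 24 h incubation, then HLA-DR determined by ELISA; endpoint derived by bidirectional fitting relative to DMSO negative control.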

[9] = read-out: Interleukin-8 (IL8), CXCL8 (gene 3576); experiment: BSK_3C_IL8: BioMAP Diversity Plus: 3C Assay for Interleukin-8 (IL8) Biomarker Activity (AID 2283020); settings: primary human endothelial cells (HUVEC); actives raise or lower the signal
Summary of the method: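 Human vascular endothelial cells (umbilical vein) in the 3C system; IL-8 level detected by ELISA at 24 h post-dose, with DMSO as baseline.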

[10] = read-out: Matrix Metallopeptidase 1 (MMP1), MMP1 (gene 4312); experiment: BSK_BE3C_MMP1: BioMAP Diversity Plus: BE3C Assay for Matrix Metallopeptidase 1 (MMP1) Biomarker Activity (AID 2283024); settings: primary human bronchial epithelial cells; actives raise or lower the signal
Summary of the method: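 Dose cells, wait 24 h, run MMP1 ELISA; cells are human bronchial epithelial primaries. Both increases and decreases relative to DMSO counted.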

[11] = read-out: Pselectin, SELP (gene 6403); experiment: BSK_4H_Pselectin: BioMAP Diversity Plus: 4H Assay for Pselectin Biomarker Activity (AID 2283026); settings: primary human endothelial cells (HUVEC); actives raise or lower the signal
Summary of the method: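 Human vascular endothelium from umbilical vein; P-selectin measured by ELISA at 24 h post-dose, with cytotoxicity checked by sulforhodamine B total-protein staining in parallel cultures (0.1% SRB after 10% TCA fixation, read at 560 nm).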

[12] = BSK_4H_SRB: Viability Assessment in the BioMAP Diversity Plus: 4H Assay (AID 2283027); settings: primary human endothelial cells (HUVEC);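 further: cells exposed to compound for 24 h before staining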;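 on AC50: curves fitted both ways versus DMSO so AC50 may be loss or gain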
Summary of the method: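 Human umbilical vein endothelial cells were dosed with chemical and, after 24 h, fixed with 10% TCA, stained with 0.1% sulforhodamine B, and read at 560 nm to give total protein as a cytotoxicity measure. Bidirectional fitting relative to DMSO control.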

[13] = BSK_BE3C_SRB: Viability Assessment in the BioMAP Diversity Plus: BE3C Assay (AID 2283028); settings: primary human bronchial epithelial cells;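 further: measured 24 h after chemical dosing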
Summary of the method: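 SRB total-protein staining (0.1%, after TCA fixation) of chemically dosed human bronchial epithelial primary cells at 24 h; DMSO serves as the negative control for bidirectional curve fitting.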

[14] = read-out: Thrombomodulin, THBD (gene 7056); experiment: BSK_3C_Thrombomodulin: BioMAP Diversity Plus: 3C Assay for Thrombomodulin Biomarker Activity (AID 2283029); settings: primary human endothelial cells (HUVEC); actives raise or lower the signal
Summary of the method: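 Thrombomodulin ELISA, human primary HUVEC, 24 h post-dose; data fitted in both directions relative to DMSO.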

[15] = read-out: Urokinase-type plasminogen activator receptor (uPAR), PLAUR (gene 5329); experiment: BSK_4H_uPAR: BioMAP Diversity Plus: 4H Assay for Urokinase-type plasminogen activator receptor (uPAR) Biomarker Activity (AID 2283030); settings: primary human endothelial cells (HUVEC); actives raise or lower the signal
Summary of the method: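 Endpoint derived via bidirectional curve fitting against DMSO baseline; readout was ELISA detection of uPAR on umbilical vein endothelial cells at 24 h post-treatment, with SRB-stained parallel cultures assessing cytotoxicity.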

[16] = target: human Vitamin D Receptor (VDR), VDR (gene 7421) (UniProt P11473); experiment: ATG_VDR_TRANS: Attagene TRANS-FACTORIAL HepG2 Assay for human Vitamin D Receptor (VDR) (AID 2283022; active means hit-call score of the fitted dose curve at least 0.9, where 1 is the maximum)
Sequence of human Vitamin D Receptor (VDR), VDR (gene 7421) (P11473 whole entry, looked up): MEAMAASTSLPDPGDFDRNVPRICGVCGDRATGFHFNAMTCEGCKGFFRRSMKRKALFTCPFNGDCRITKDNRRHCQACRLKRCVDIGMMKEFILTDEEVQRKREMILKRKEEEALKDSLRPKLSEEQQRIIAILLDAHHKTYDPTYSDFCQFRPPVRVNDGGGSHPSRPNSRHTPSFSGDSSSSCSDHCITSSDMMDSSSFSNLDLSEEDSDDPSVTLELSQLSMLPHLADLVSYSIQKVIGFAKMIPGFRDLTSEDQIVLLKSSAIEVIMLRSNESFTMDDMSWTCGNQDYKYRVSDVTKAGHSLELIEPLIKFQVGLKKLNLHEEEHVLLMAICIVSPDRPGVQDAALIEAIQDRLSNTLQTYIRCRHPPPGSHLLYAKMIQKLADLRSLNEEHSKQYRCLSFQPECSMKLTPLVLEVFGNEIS
Summary of the method: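 Multiplexed TRANS reporter in HepG2; 24 h treatment; reporter mRNA by RT-PCR plus capillary electrophoresis; upregulation scored relative to DMSO.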

[17] = target: human Thyroid Receptor alpha (THRa1), THRA (gene 7067) (UniProt P10827); experiment: ATG_THRa1_TRANS: Attagene TRANS-FACTORIAL HepG2 Assay for human Thyroid Receptor alpha (THRa1) (AID 2283014; active means hit-call score of the fitted dose curve at least 0.9, where 1 is the maximum)
Sequence of human Thyroid Receptor alpha (THRa1), THRA (gene 7067) (P10827 whole entry, looked up, the tested form may be a part): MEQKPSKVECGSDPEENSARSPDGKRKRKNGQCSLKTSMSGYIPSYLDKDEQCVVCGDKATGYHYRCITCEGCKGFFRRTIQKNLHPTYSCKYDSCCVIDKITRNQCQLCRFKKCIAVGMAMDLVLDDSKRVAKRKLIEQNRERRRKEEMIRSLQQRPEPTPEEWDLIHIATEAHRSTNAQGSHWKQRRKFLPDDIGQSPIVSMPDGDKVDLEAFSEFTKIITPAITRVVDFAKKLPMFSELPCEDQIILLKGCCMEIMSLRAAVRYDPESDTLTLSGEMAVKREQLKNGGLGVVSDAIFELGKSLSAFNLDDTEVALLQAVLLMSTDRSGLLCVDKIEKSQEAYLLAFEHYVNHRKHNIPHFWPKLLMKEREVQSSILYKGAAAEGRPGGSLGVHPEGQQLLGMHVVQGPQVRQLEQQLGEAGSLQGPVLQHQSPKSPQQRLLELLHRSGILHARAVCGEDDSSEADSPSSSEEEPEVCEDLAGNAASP
Summary of the method: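 Measured here is mRNA from a GAL4-UAS reporter in transfected HepG2 cells carrying a Gal4-fused receptor, 24 h post-dose. DMSO served as negative control and baseline.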

[18] = BSK_3C_Vis: BioMAP Diversity Plus: 3C Assay for Morphology Visualization (AID 2283025); settings: primary human endothelial cells (HUVEC);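 further: fitted both ways so gain or loss versus DMSO counts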;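 on AC50: light microscopy image of cell morphology used as background control; cells imaged 24 h after dosing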
Summary of the method: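 Endothelial cells from human umbilical vein were treated with test chemicals for 24 h and inspected by light microscopy for changes in cell conformation.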

Measured: AC50

Sequence of E-selectin (Homo sapiens) (P16581 whole entry, looked up): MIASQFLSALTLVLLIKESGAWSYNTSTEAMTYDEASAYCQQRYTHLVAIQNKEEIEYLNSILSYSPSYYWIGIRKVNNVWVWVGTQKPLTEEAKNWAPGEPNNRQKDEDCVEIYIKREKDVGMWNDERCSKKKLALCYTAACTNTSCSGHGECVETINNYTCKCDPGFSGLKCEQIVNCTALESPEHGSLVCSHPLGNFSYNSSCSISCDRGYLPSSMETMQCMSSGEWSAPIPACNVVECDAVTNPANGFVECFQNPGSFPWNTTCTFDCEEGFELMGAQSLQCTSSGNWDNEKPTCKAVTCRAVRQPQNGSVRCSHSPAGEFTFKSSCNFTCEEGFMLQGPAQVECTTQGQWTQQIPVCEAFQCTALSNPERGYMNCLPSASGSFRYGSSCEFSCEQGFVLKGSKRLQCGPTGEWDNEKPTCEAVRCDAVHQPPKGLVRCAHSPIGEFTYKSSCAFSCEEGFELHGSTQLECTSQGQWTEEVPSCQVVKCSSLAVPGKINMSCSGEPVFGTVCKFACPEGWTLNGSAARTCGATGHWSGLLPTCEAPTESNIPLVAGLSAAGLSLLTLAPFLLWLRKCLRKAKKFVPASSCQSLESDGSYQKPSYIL

CCCCCCC(CO)CCCC (centres undefined)
active: [3] 54.8 µM
not listed: [16] | [17] | [18]
inactive: all other assays above

Nc1ccc(Cl)c([N+](=O)[O-])c1
inactive: [1] | [2] | [16]

O=c1[nH]c(=O)c2cn[nH]c2[nH]1
inactive: [2]

Cc1cc(CCC(=O)OCCOCCOCCOC(=O)CCc2cc(C)c(O)c(C(C)(C)C)c2)cc(C(C)(C)C)c1O
active: [6] 17.8 µM | [7] 17.8 µM | [8] 17.8 µM | [9] 32.3 µM
not listed: [2] | [16]
inactive: all other assays above

C=C(C#N)C(=O)OCC
inactive: [1] | [17]

IC(I)I
not listed: [2] | [16]
inactive: all other assays above

CCC1(C)NC(=O)NC1=O (centres undefined)
inactive: [2]

C=Cc1ccc(C)cc1
inactive: [1] | [3] | [17] | [16]

CN1C(=O)c2ccccc2C1=O
inactive: [1] | [3] | [16]

CS(C)=O
inactive: [1] | [3] | [17]

COc1ccc(N=Nc2cc(C)c(N=Nc3ccc(S(=O)(=O)O)cc3)cc2OC)cc1
inactive: [1] | [16]

[Cl][Au]([Cl])[Cl]
inactive: [1] | [16]

CCOC(=O)C1OC1c1ccccc1 (centres undefined)
inactive: [1] | [16]

CCCC[O][Al]([O]CCCC)[O]CCCC
inactive: [2]

CCCCC(CC)COC(C)=O (centres undefined)
inactive: [1] | [3] | [17] | [16]

O=C(c1ccccc1)C(O)c1ccccc1 (centres undefined)
inactive: [1] | [17] | [16]

CS(=O)(=O)c1ccc(Cl)cc1
inactive: [1] | [3] | [16]

CC(C)CC(C)CC(O)CC(C)C (centres undefined)
inactive: [1] | [3] | [17] | [16]

C/C=C(\C)C(=O)OCCc1ccccc1
inactive: [1] | [3] | [17]

CC(=O)O[C@@H]1C[C@@H]2CC[C@@]1(C)C2(C)C
inactive: [1] | [3] | [16]

COc1ccccc1N=Nc1c(S(=O)(=O)O)cc2cc(S(=O)(=O)O)cc(NC(C)=O)c2c1O
inactive: [1] | [3] | [16]

C=CC(C)C#N (centres undefined)
inactive: [1] | [3] | [17]

CCCC[P+](CCCC)(CCCC)CCCC
inactive: [1] | [17]

O=CCc1ccccc1
inactive: [1] | [3] | [16]

CCN(CCN)c1cccc(C)c1
inactive: [1] | [3] | [17] | [16]

CS(=O)(=O)OCCCCOS(C)(=O)=O
not listed: [2] | [16] | [17]
inactive: all other assays above

Brc1ccc(Br)c(Br)c1
inactive: [1]
active: [3] 137 µM

CC=CC=CCOC(=O)C(C)C
inactive: [1] | [17]

C=C(C)C(=O)OCCOCCOCCOCCOC(=O)C(=C)C
not listed: [2] | [3] | [16] | [17]
inactive: all other assays above

CCN(CC)C(=O)N(CC)CC
not listed: [2] | [3]
inactive: all other assays above

CCCCCCCCCC(=O)OC
active: [3] 47 µM
inactive: [1]

Nc1ccn([C@H]2CS[C@@H](CO)O2)c(=O)n1
inactive: [1] | [17]

O=C(CC(=O)c1ccccc1)c1ccccc1
inactive: [1] | [3] | [16]
active: [17] 58.5 µM

COCCOC(=O)c1ccccc1C(=O)OCCOC
inactive: [1] | [16]

C1CCCCC1
inactive: [1] | [3]

Cc1c(Cl)cccc1[N+](=O)[O-]
inactive: [1] | [3] | [16]

OCCCCC(O)CO (centres undefined)
inactive: [1] | [17]

CN(C)C(=S)SC(=S)N(C)C
active: [4] 19.9 µM | [5] 30.9 µM | [6] 31.4 µM | [7] 29.5 µM | [8] 31.2 µM | [9] 3.95 µM | [18] 39.2 µM | [12] 19.9 µM
not listed: [2]
inactive: all other assays above

Source: PubChem BioAssay (EPA / NIEHS)
